What all share (assay type): functional
Assay [1] deals with Plasmodium falciparum. As to the kind of experiment: GSK_TCMDC: Inhibition of Plasmodium falciparum 3D7 in whole red blood cells, using parasite LDH activity as an index of growth. Test compounds present at 2uM.
Assay [2] deals with Plasmodium falciparum. As to the kind of experiment: GSK_TCMDC: Inhibition of Plasmodium falciparum Dd2 in whole red blood cells, using parasite LDH activity as an index of growth. Test compounds present at 2uM.
The next assay relates to HepG2. The assay can be described thus: GSK_TCMDC: Percent inhibition of human HepG2 cell line. Test compounds present at 10uM.

Here are results for 32 molecules from ChEMBL document CHEMBL1157539, “Thousands of chemical starting points for antimalarial lead identification” (Nature, 2010).

Regarding `CCCCCCN1CCC(NCc2ccc(Cl)cc2)CC1.O=C(O)C(F)(F)F`, the Inhibition in the assay on Plasmodium falciparum [1] was determined as 98%; in the assay with Plasmodium falciparum [2], 9%; in the assay with HepG2 it was 19%.

Take `CCCc1cc(NC2CCN(C)CC2)nc(Nc2ccc(F)cc2)n1`: the Inhibition in the assay on Plasmodium falciparum [1] is on record as 95%; in the assay on Plasmodium falciparum [2], 16%; with HepG2, 20%.

For `Oc1ccc(CCNc2nc(NCc3ccccc3-c3ccc(C(F)(F)F)cc3)nc(N3CCNCC3)n2)cc1`, the Inhibition in the assay on Plasmodium falciparum [1] is reported as 97%; in the assay with Plasmodium falciparum [2], 53%; with HepG2 it was 17%.

As to `Cc1cc(=NN=Cc2ccc(F)cc2)c2cccc(C)c2[nH]1`, the Inhibition in the assay with Plasmodium falciparum [1] worked out at 100%; with Plasmodium falciparum [2], 99%; in the assay with HepG2, 7%.

In the case of `Cc1cc(NCCc2ccccc2)nc(NC(=N)Nc2ccc(Cl)cc2)n1`, the Inhibition in the assay with Plasmodium falciparum [1] was found to be 100%; in the assay on Plasmodium falciparum [2], 100%; in the assay on HepG2, 7%.

On to `COc1ccccc1-n1c(-c2ccc3ccccc3c2)csc1=NC(=O)c1ccccc1`, for which the values for the Inhibition in the assay with Plasmodium falciparum [1], in the assay with Plasmodium falciparum [2] and in the assay on HepG2 were 93%, 79% and 0%, respectively.

Consider `CC1=C(C(=O)Nc2ccccc2)C(c2ccc([N+](=O)[O-])cc2)n2ncc(C(=O)Nc3ccccc3)c2N1` (stereo unspecified), for which the Inhibition in the assay with Plasmodium falciparum [1] is 86%; in the assay on Plasmodium falciparum [2], 68%; in the assay on HepG2, 9%.

On to `CCC1CN2CCc3c([nH]c4ccccc34)C2CC1CC1=NCCc2c1[nH]c1ccccc21.Cl` (stereo unspecified), for which the Inhibition amounted to 100% with Plasmodium falciparum [1], 47% in the assay on Plasmodium falciparum [2] and 20% with HepG2.

In the case of `COc1cc2nc(N3CCC(c4ccccc4)CC3)nc(NCc3ccc(=O)[nH]c3)c2cc1OC`, the values for the Inhibition in the assay on Plasmodium falciparum [1], with Plasmodium falciparum [2] and in the assay on HepG2 were 100%, 58% and 12%, respectively.

`COc1cc(F)c2ncc(Cl)c(CCN3CCC(NCc4ccc5c(n4)NC(=O)CS5)CC3)c2c1.Cl`: the Inhibition in the assay on Plasmodium falciparum [1] is 99%; in the assay with Plasmodium falciparum [2], 41%; with HepG2, 18%.

With `Br.COc1cc(CCON2C(N)=NC(N)=NC2(C)C)cc(OC)c1OC`, the figures for the Inhibition in the assay on Plasmodium falciparum [1], in the assay on Plasmodium falciparum [2] and in the assay on HepG2 were 93%, 95% and 59%, respectively.

Take `CC[C@H](C)CNC(=O)c1cncc(-c2ccc(CN(C)C3CCN(C)CC3)cc2)c1.O=C(O)C(F)(F)F`: the Inhibition worked out at 100% in the assay with Plasmodium falciparum [1], 97% with Plasmodium falciparum [2] and 0% with HepG2.

On to `O=C(Cc1cc(F)cc(F)c1)NC1CCN(c2ccnc3cc(Cl)ccc23)C1.O=C(O)C(F)(F)F` (stereo unspecified), for which the Inhibition in the assay with Plasmodium falciparum [1] stood at 82%; in the assay on Plasmodium falciparum [2] it was 100%; in the assay with HepG2 it was 13%.

Take `CCOC(=O)CNC(=O)c1cc(=O)c2ccccc2o1`: the results for the Inhibition with Plasmodium falciparum [1], with Plasmodium falciparum [2] and in the assay on HepG2 were 99%, 0% and 22%, respectively.

For `CC(=O)O.C[C@H](NC(=O)[C@H](Cc1ccccc1)NC(=O)OC(C)(C)C)C(=O)N[C@@H](CC1CCCCC1)C(O)CN` (stereo partly specified), the Inhibition was 96% in the assay with Plasmodium falciparum [1], 64% in the assay with Plasmodium falciparum [2] and 0% in the assay with HepG2.

As for `Cc1ccc2[nH]c(-c3ccccc3)cc(=NN=Cc3cccnc3)c2c1`, the figures for the Inhibition with Plasmodium falciparum [1], in the assay with Plasmodium falciparum [2] and in the assay on HepG2 were 99%, 39% and 12%, respectively.

As to `O=C(NC1CCN(c2ncc(C(F)(F)F)cc2Cl)CC1)c1cccs1`, the Inhibition in the assay on Plasmodium falciparum [1] is reported as 84%; in the assay with Plasmodium falciparum [2] it was 65%; in the assay on HepG2, 15%.

`COc1cc(C)nc2ccc(NC(=O)c3cc([N+](=O)[O-])cc([N+](=O)[O-])c3)cc12.Cl`: the Inhibition in the assay with Plasmodium falciparum [1] is 100%; with Plasmodium falciparum [2], 94%; with HepG2 it was 0%.

With `Cc1cc(=NN=Cc2ccccc2)c2cc(F)ccc2[nH]1`, the results for the Inhibition in the assay with Plasmodium falciparum [1], in the assay on Plasmodium falciparum [2] and in the assay on HepG2 were 100%, 94% and 11%, respectively.

In the case of `N#Cc1ccc(N(CCOC(=O)c2ccccc2)Cc2ccccc2C(F)(F)F)cc1C(F)(F)F`, the results for the Inhibition in the assay with Plasmodium falciparum [1], with Plasmodium falciparum [2] and with HepG2 were 92%, 67% and 6%, respectively.

For `Cl.O=c1cc(NCCCNCc2scc3c(Cl)cc(C(F)(F)F)nc23)[nH]c2ccccc12`, the Inhibition in the assay on Plasmodium falciparum [1] stood at 99%; in the assay on Plasmodium falciparum [2] it was 21%; with HepG2, 9%.

For the molecule `CC(=O)Nc1nc(C(=O)Nc2cccc(-c3ccc4c(cnn4CC4CC4)c3)c2)cs1`, the results for the Inhibition in the assay on Plasmodium falciparum [1], in the assay with Plasmodium falciparum [2] and in the assay with HepG2 were 95%, 67% and 16%, respectively.

Turning to `COc1ccc2nccc([C@@H](O)CN3C4CCC3CC(NCc3ccc5c(n3)NC(=O)CS5)C4)c2n1.Cl` (stereo partly specified), the Inhibition in the assay with Plasmodium falciparum [1] came out at 99%; in the assay with Plasmodium falciparum [2] it was 11%; with HepG2, 0%.

`Cn1nc(-c2cccc(CNC3CCc4ccccc43)c2)c2cnc(NC3CCCC3)nc21` (stereo unspecified): the Inhibition in the assay on Plasmodium falciparum [1] was determined as 100%; in the assay with Plasmodium falciparum [2] it was 23%; with HepG2, 14%.

Take `NCCCNc1nccc(N2CCc3ncnc(Nc4ccc(OCc5cccc(F)c5)c(Cl)c4)c3C2)n1`: the Inhibition in the assay with Plasmodium falciparum [1] is recorded as 98%; in the assay on Plasmodium falciparum [2], 93%; in the assay with HepG2 it was 18%.

For the molecule `COc1cccc(C2=CC(C)(C)Oc3cc(OCCN(C)C)ccc32)c1.Cl`, the Inhibition in the assay with Plasmodium falciparum [1] came to 97%; in the assay on Plasmodium falciparum [2] it was 96%; in the assay with HepG2, 57%.

In the case of `COc1ccc(CNC(=O)NC2CCN(c3ccnc(Nc4cc(OC)c(OC)c(OC)c4)n3)C2)cc1` (stereo unspecified), the Inhibition with Plasmodium falciparum [1] came to 91%; in the assay on Plasmodium falciparum [2] it was 90%; in the assay on HepG2 it was 0%.

Turning to `COc1csc2cc(Br)ccc12`, the Inhibition in the assay with Plasmodium falciparum [1] stood at 100%; with Plasmodium falciparum [2], 0%; with HepG2, 6%.

Regarding `CCN(CC)CCN(Cc1ccc(-c2ccc(C(F)(F)F)cc2)cc1)C(=O)CN1C(CCc2cccc(F)c2F)=NS(=O)(=O)c2ccccc21`, the Inhibition with Plasmodium falciparum [1] turned out to be 100%; in the assay on Plasmodium falciparum [2] it was 49%; with HepG2 it was 36%.

In the case of `NS(=O)(=O)c1cccc(Nc2nc(N[C@@H]3CCNC3)nc3cc[nH]c(=O)c23)c1.O=C(O)C(F)(F)F`, the Inhibition in the assay with Plasmodium falciparum [1] came to 99%; in the assay with Plasmodium falciparum [2], 98%; with HepG2 it was 7%.

With `COc1cc(-c2ccc3c(-c4ccc(C(=O)N5CCN(C)CC5)cc4)n[nH]c3n2)cc(OC)c1OC`, the results for the Inhibition in the assay with Plasmodium falciparum [1], in the assay on Plasmodium falciparum [2] and with HepG2 were 91%, 54% and 27%, respectively.

`CN1CCN(c2ccnc3ccc(NC(=O)Nc4cccc5c(C#N)cccc45)cc23)CC1`: the Inhibition in the assay with Plasmodium falciparum [1] was determined as 91%; in the assay on Plasmodium falciparum [2] it was 40%; with HepG2 it was 0%.

As a reminder, the Inhibition is the relative decrease from the control value, in per cent.
